Here are results for 33 molecules from PubChem BioAssay (EPA / NIEHS).

Activity calls are given as the source filed them. Rule for the calls: active = hit-call score of the fitted dose curve at least 0.9, where 1 is the maximum; inactive = score below 0.9.

Read-out in the first test: serum amyloid A (SAA), SAA1 (gene 6288)
In words: BSK_CASM3C_SAA: BioMAP Diversity Plus: CASM3C Assay for serum amyloid A (SAA) Biomarker Activity (AID 2283049).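 Note: SAA protein level quantified by ELISA.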 The settings on record: primary human coronary artery smooth muscle cells; actives raise or lower the signal.
Consider `Nc1ncc([N+](=O)[O-])s1`, for which the result was inactive. With `O=C(O)C(F)(F)C(F)(F)C(F)(F)C(F)(F)C(F)(F)C(F)(F)C(F)(F)C(F)(F)C(F)(F)C(F)(F)F`, the outcome was inactive. Regarding `O=C(O)C(F)(F)C(F)(F)C(F)(F)C(F)(F)C(F)(F)C(F)(F)F`, the result was inactive. On to `NC(=O)O`, for which the result was inactive. As to `Oc1c(I)cc(I)cc1I`, the outcome was inactive.

Take `NC(=S)Nc1ccccc1`: the outcome was inactive. `COP(=S)(OC)Oc1ccc(S(=O)(=O)N(C)C)cc1`: the outcome was inactive. The same measure, in the same setting: with `COC[C@H](C)N(C(=O)CCl)c1c(C)csc1C` the entry was “inactive”. `Nc1ccc(-c2ccc(N)c(Cl)c2)cc1Cl`: the result was inactive.

Read-out in another test: not listed separately
In words: BSK_CASM3C_SRB: Viability Assessment in the BioMAP Diversity Plus: CASM3C Assay (AID 2283050).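 Note: total protein by SRB staining as cytotoxicity measure in parallel cultures; cells exposed to compound for 24 h.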 The settings on record: primary human coronary artery smooth muscle cells.
As to `ClCC(Cl)CCl`, the outcome was inactive.

For `CCOP(=S)(OCC)SCSP(=S)(OCC)OCC`, the outcome was inactive. In the case of `CC(=O)C(Cl)C(=O)N(C)C` (configuration not stated), the result was inactive. As for `COc1cc(-c2ccc(N)c(OC)c2)ccc1N`, the result was inactive. For `O=C1C2(Cl)C3(Cl)C4(Cl)C(Cl)(Cl)C5(Cl)C3(Cl)C1(Cl)C5(Cl)C24Cl` (configuration not stated), the AC50 was 24 µM (active). Turning to `CCOC(=O)/C=C(C)/C=C/C[C@@H](C)CCCC(C)C`, the AC50 is 31 µM (active). As for `CCOP(=S)(OCC)Oc1ccc(S(C)=O)cc1` (configuration not stated), the result was inactive.

`ClC1(Cl)C2(Cl)C3(Cl)C4(Cl)C(Cl)(Cl)C5(Cl)C3(Cl)C1(Cl)C5(Cl)C24Cl` (configuration not stated): the result was inactive. In the case of `CCC(=O)C(CC(C)N(C)C)(c1ccccc1)c1ccccc1` (configuration not stated), the result was inactive. For `Cn1sc(Cl)cc1=O`, the outcome was inactive. Consider `Oc1cccc2cccnc12`, for which the outcome was inactive. In the case of `CC(C)(C)c1cc(O)ccc1O`, the result was inactive. Take `CCNc1nc(NC(C)(C)C)nc(SC)n1`: the outcome was inactive.

Turning to `CC(C)c1ccc(CO)cc1`, the outcome was inactive. With `CC(C)(C)CC(C)(C)c1ccc(O)cc1`, the AC50 is 13.7 µM (active). In the case of `CCN1CCC2(CC1)COc1cc3c(cc12)N(C(=O)c1ccc(-c2ccc(-c4nnc(C)o4)cc2C)cc1)CC3`, the AC50 was 24.4 µM (active). In the case of `O=Cc1cccc(Oc2ccccc2)c1`, the result was inactive. Still for that read-out and setting: with `Cc1ccccc1N` the entry was “inactive”; with `O=C(O)C(Cl)(Cl)Cl`, “inactive”; with `O=c1[nH]c(=O)[nH]c(=O)[nH]1`, “inactive”. On the same count and under the same terms, with `O=[N+]([O-])c1ccc2c3c(cccc13)CC2` the entry was “inactive”; with `C=CC(=O)OCCCCCC(C)C`, “inactive”. As for `CCC(C)(C)c1ccc(O)c(C(C)(C)CC)c1`, the AC50 is 13 µM (active). `CCOP(=S)(OCC)SCCS(=O)(=O)CC`: the outcome was inactive. As for `Nc1ncc([N+](=O)[O-])s1`, the outcome was inactive. For `O=C(O)C(F)(F)C(F)(F)C(F)(F)C(F)(F)C(F)(F)C(F)(F)C(F)(F)C(F)(F)C(F)(F)C(F)(F)F`, the result was inactive.

For the molecule `O=C(O)C(F)(F)C(F)(F)C(F)(F)C(F)(F)C(F)(F)C(F)(F)F`, the outcome was inactive. Consider `NC(=O)O`, for which the result was inactive. Regarding `Oc1c(I)cc(I)cc1I`, the outcome was inactive. For `NC(=S)Nc1ccccc1`, the result was inactive. In the case of `COP(=S)(OC)Oc1ccc(S(=O)(=O)N(C)C)cc1`, the result was inactive. Consider `COC[C@H](C)N(C(=O)CCl)c1c(C)csc1C`, for which the outcome was inactive. Regarding `Nc1ccc(-c2ccc(N)c(Cl)c2)cc1Cl`, the outcome was inactive.
